Among the data in PubChem BioAssay (NCI) are growth values, retold here.

Compounds without any hit were thinned out: in the full panel of roughly 83,000, 20% have a hit.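 A percent growth of 40 corresponds to 60% growth inhibition; 0 means no net growth; -100 means all cells died. Active threshold: below 10.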 Active and inactive are the calls of the source.

The assay deals with HL-60(TB) leukemia. As to the kind of experiment: NCI-60 one-dose screen, 48 h (100 = growth as untreated, 0 = no growth, -100 = all killed). The following applies: 10 µM unless noted.
In the case of `Cn1cc(-c2nc(-c3c[nH]c4c(Cl)nccc34)cs2)c2ccccc21`, the growth was 83.3% (inactive). As for `Cc1cccc[n+]1CCC[n+]1ccccc1C`, the figure is 86.4% (inactive). As for `ClCc1cccc2c(CCl)cccc12`, the figure is 48.2% (inactive); as for `CC(CCN1CCN(CCC(C)CC(C)(C)C)C1CC(C)CC(C)(C)C)CC(C)(C)C` (stereo not given), 97.8% (inactive); as for `C#Cc1ccc(-n2c(/C=C/c3cc(OC)c(OC)c(OC)c3)nc3ncccc3c2=O)cc1`, 26.5% (inactive). As for `Cc1ccc(NC(=O)CCl)cc1Cl`, the growth was 106% (inactive). As for `O=C(CCl)NNc1nccc(Nc2ccc(S(=O)(=O)Nc3ccncc3)cc2)n1`, the figure is 36.5% (inactive); as for `O=S(=O)(NCCCNc1cc(-c2cn(-c3ccccc3)nc2-c2ccccc2)ccn1)c1ccc(C(F)(F)F)cc1`, 39.1% (inactive); as for `CCN(CC)c1ccc(/C=N\NC(=O)c2cccc(Nc3ccnc(C(F)(F)F)c3)c2)c(O)c1`, 69.2% (inactive). In the case of `C#CCCCCCCC[C@@H]1OC(=O)[C@H]([C@@H](C)CC)NC(=O)[C@H]([C@@H](C)CC)NC(=O)CC(=O)[C@@H]1C` it was 103% (inactive); in that of `CC1=C(Cl)C(=O)c2cc(C)ccc2C1=O`, 117% (inactive). In the case of `CCCCCCCCCCCCCCCCCC1=NCCN1CCNC(C)=O` it was 79.2% (inactive); in that of `O=C(Nc1ccc(Br)cc1)c1ccc(Cl)c(Cl)c1`, 19.4% (inactive); in that of `COc1ccc2nc(NC(=O)/C(=C/c3cc(OC)c(OC)c(OC)c3)c3ccc(OC)c(OC)c3)sc2c1`, 94.5% (inactive). In the case of `c1ccc(C2NCCNC2c2ccccc2)cc1` (stereo not given), the growth is 103% (inactive). As for `O=C(Nc1ccc(Nc2ccncc2)cc1)c1ccc(C(=O)Nc2ccc(Nc3ccncc3)cc2)cc1`, the figure is 23% (inactive); as for `S=C(Nc1ccccc1)N1CCCCC1`, 93.5% (inactive).

Regarding `Oc1ccc(C(c2ccc(O)cc2)C(Cl)(Cl)Cl)cc1`, the growth is 68.1% (inactive).

Regarding `Cn1nnnc1-c1ccc(N)cc1`, the growth is 94.4% (inactive). As for `CSc1nc(N)n2nccc2n1`, the figure is 106% (inactive).

For `CSc1nc(C)c(C(=O)CCN2CCN(c3ccccn3)CC2)s1`, the growth is 102% (inactive). As for `CC(=O)Oc1ccccc1C(=O)N(Cc1ccc2c(Cl)cc(Cl)c(O)c2n1)c1ccccc1`, the figure is 46.7% (inactive); as for `Nc1nc(Nc2cccnc2)sc1C(=O)c1ccccc1F`, -35.6% (active); as for `O=C(COc1cc(O)c2c(=O)cc(-c3ccccc3)oc2c1)Nc1ccccc1`, 74.5% (inactive). Turning to `COc1cc(/C=C/C(=O)/C=C/c2ccc(-n3ccnc3)cc2)ccc1O`, the growth was 36.2% (inactive). `COc1ccc2nc(-c3ccc(Cl)cc3)cc(C(=O)N3N=C(c4ccc(N)cc4)CC3c3ccccc3)c2c1` (stereo not given): the growth is -1.6% (active). As for `COc1ccccc1-n1c(-c2ccc(O)cc2C)cn2c3c(=O)[nH]c(=O)n(C)c3nc12`, the growth was 79.9% (inactive). As for `CSc1ccc2c3c(n(CCCn4ccnc4)c(=O)c2c1)-c1ccccc1C3=O`, the figure is 15.5% (inactive); as for `COc1cccc(C(=O)NCCNc2cc(-c3cn(-c4ccccc4)nc3-c3cccc(OC)c3)ccn2)c1`, 41.5% (inactive); as for `CCOc1ccccc1NC(=O)CCC(=O)OC`, 78.7% (inactive).

On to `COc1ccc(-c2c(N)n[nH]c2-c2ccc(Cl)cc2O)cc1OC`, for which the growth was 91.9% (inactive).

Take `Cc1nn(-c2ccccc2)nc1C(=O)Nc1ccccc1C(=O)NCC1CC1`: the growth was 95.8% (inactive).

Regarding `COc1cc2c(cc1O)C(=O)CCCC2`, the growth is 90.3% (inactive). In the case of `N#C/C(=C/C=C/c1ccccc1)S(=O)c1ccccc1` (stereo not given) it was -16.5% (active). In the case of `CCc1ccc(C(=Nc2ccc(N(C)C(=O)CN3CCN(C)CC3)cc2)c2c(O)[nH]c3ccc(C(=O)OC)cc23)cc1` it was -67% (active); in that of `NNc1ccccc1C(=O)O`, 49.1% (inactive).

Take `COc1ccc(-c2cc(-c3ccc(Cl)cc3)nc(SCCCC(=O)NO)n2)cc1OC`: the growth was -32.4% (active). As for `COC(=O)[C@]12CC[C@@H](C)[C@H](C)[C@@H]1C1=CC[C@@H]3[C@@]4(C)C(C=O)=C[C@@](C)(COC(C)=O)C4=CC[C@@]3(C)[C@]1(C)CC2`, the figure is -53.1% (active); as for `C[C@@H]1CC[C@@]2(OC1)O[C@H]1C[C@H]3[C@@H]4CC=C5C[C@@H](O[C@@H]6O[C@H](CO)[C@@H](O[C@@H]7O[C@@H](CO)[C@H](O)[C@H]7O)[C@H](O)[C@H]6O[C@@H]6O[C@@H](C)[C@H](O)[C@@H](O)[C@H]6O)CC[C@]5(C)[C@H]4CC[C@]3(C)[C@H]1[C@@H]2C`, -84.1% (active). As for `CC1=CC(=O)c2ccccc2C1=O`, the figure is 106% (inactive).
